From the supplement of paper PMC13380429
Unmarked numbers belong to inactive results.

Tested on: Vero E6 infected with SARS-CoV-2
Test: inhibition of SARS-CoV-2 cytopathic effect; higher = more antiviral protection, active = above 15
Settings: 48 h

Row | Compound | inhibition of SARS-CoV-2 cytopathic effect (1 nM) | inhibition of SARS-CoV-2 cytopathic effect (8.33 nM) | inhibition of SARS-CoV-2 cytopathic effect (100 nM) | inhibition of SARS-CoV-2 cytopathic effect (833.33 nM) | inhibition of SARS-CoV-2 cytopathic effect (10000 nM)
1 | CCn1cc(C(=O)O)c(=O)c2cnc(N3CCNCC3)nc21 [pipemidic-acid] | 0.65% | 2.63% | 1.17% | -0.86% | 1.68%
2 | CCCC[C@@H](NC(=O)[C@@H](Cc1cn(C(=O)OC)c2ccccc12)NC(=O)[C@H](CC(C)(C)C)NC(=O)N1[C@H](C)CCC[C@@H]1C)C(=O)O | 1.03% | 2.89% | 1.32% | -1.6% | 1.29%
3 | O=C(O)c1cc(O)c2c(c1)C(=O)c1cccc(O)c1C2=O [rhein] | -0.32% | -0.35% | -3.51% | -0.03% | -2.1%
4 | CCCNC(=O)Nc1ccc(Oc2ncnc3cc(OC)c(OC)cc23)cc1Cl | 0.58% | 0.62% | 1.2% | 0.47% | -2.74%
5 | CCN(CC)CCCCNc1ncc2cc(-c3cc(OC)cc(OC)c3)c(NC(=O)NC(C)(C)C)nc2n1 | -0.74% | 1.53% | -0.45% | -4.96% | 45.1% (active)
6 | NC(=O)c1nc(Nc2ccccc2)sc1NC(=O)C1CCCCC1 | 1.69% | 3.22% | -0.11% | -8.95% | -4.1%
7 | CC12CCC(CC1=O)C2(C)C (stereo not drawn) [camphor-(+)] | 1.23% | 0.085% | -0.16% | 1.82% | -0.53%
8 | COc1ccc(-c2ccc3ncc4c(c3c2)n(-c2ccc(N3CCNCC3)c(C(F)(F)F)c2)c(=O)n4C)cn1 | 0.99% | 2.5% | -0.69% | -8.37% | -23.9%
9 | CN1CCN(Cc2ccc(Nc3ncc(Cl)c(Nc4ccccc4S(=O)(=O)N(C)C)n3)cc2)CC1 | 1.64% | 0.81% | 2.68% | -8.19% | -10.2%
10 | N=C(Nc1ccccc1)Nc1ccccc1 [diphenylguanidine] | -3.55% | -2.37% | -2.77% | -0.58% | 2.16%
11 | CC1=NN(c2ccccc2)C(=O)C1 [edaravone] | 1.36% | 0.66% | -0.76% | 0.1% | 3.57%
12 | Cc1cccc(CN2CCN(C(c3ccccc3)c3ccc(Cl)cc3)CC2)c1 (stereo not given) [meclizine] | 4.53% | 3.44% | 2.18% | 4.25% | 3.46%
13 | Oc1ccc2c3c1O[C@H]1c4[nH]c5ccccc5c4C[C@@]4(O)[C@@H](C2)N(CC2CC2)CC[C@]314 [naltrindole] | 1.74% | 3.59% | 1.09% | 0.82% | -3.58%
14 | CN(C(=O)c1ccc(F)cc1C(F)(F)F)C1CCN(c2nnc(-c3ccnn3C)c3ccccc23)CC1 [taladegib] | 0.16% | -6.09% | -5.17% | -5.9% | -5.54%
15 | O=C(N[C@H]1CN2CCC1CC2)c1ccc(Cl)cc1 | 1.35% | 0.97% | 1.21% | 0.86% | 1.51%
16 | O=C(O)CN1C(=O)c2cccc3cccc(c23)C1=O [alrestatin] | 5.18% | 3.1% | 3.59% | 4.81% | 1.83%
17 | Brc1ccc(NC2C3CC4CC(C3)CC2C4)cc1 (stereo not given) [bromantan] | -1.24% | -0.71% | -0.8% | 0.76% | 1.67%
18 | CNCC(O)c1ccc(OC(=O)C(C)(C)C)c(OC(=O)C(C)(C)C)c1 (stereo not given) [dipivefrine] | 0.87% | 3.76% | 1.77% | 1.42% | 0.56%
19 | COC(=O)c1ccccc1O [methyl-salicylate] | 0.7% | 2.86% | 2.42% | -0.42% | -3.74%
